Screen size: about 69,000 compounds; about 8,600 (12%) showed an effect of 50% or more. This excerpt belongs to a sample that is enriched for strong results.
Test system: Plasmodium berghei
Assay: Screen against P. berghei liver stage (PbLuc), transformed with Luciferase, at 10uM
Assay type: functional, HepG2
Details: tested at 10 uM

Going from `CO[C@@H]1CCN(Cc2cccc(C)n2)[C@@H]2CN(Cc3ccncc3)C[C@@H]21` to `CN(c1cccnn1)[C@@H]1CC[C@@H]2CN(Cc3ccccc3C(=O)O)C[C@@H]21`, the INHIBITION rises from -64.5% to 19.65%.

Compared with `Cc1ccc2snc(C(=O)N3CCN(C(=O)NCCC(C)C)CC3)c2c1`, `Cc1ccc(C)c(CN2C[C@@H]3CC[C@H]2CN(C(=O)c2cccnc2)C3)c1` is lower in INHIBITION: 28.4% for the first, -70.7% for the second.

First: COc1cc(CNCCc2cnn(C)c2)cc2c1OCO2
Second: COCCN1CCc2c(CNC(=O)c3nccn3C)cncc2C1
The INHIBITION of the first is lower: -3.75% for the first, 43.9% for the second.

Going from `Cc1cnn(CC2CN(Cc3nccn3CC(F)(F)F)CCO2)c1` (stereo unspecified) to `Cc1cnn(CC2CCCN2Cc2nc(N)c3ccccc3n2)c1` (stereo unspecified), the INHIBITION rises from 29.7% to 31.2%.

Going from `CC(Nc1ncnc2c1NC(=O)CN2)c1ccccn1` (stereo unspecified) to `CNC(=O)C1CN(c2ncccn2)CCN1Cc1ccccc1` (stereo unspecified), the INHIBITION rises from 14.3% to 19.3%.

First: O=C1CCCN1CCCN1CCCC1Cn1cccn1 (stereo unspecified)
Second: O=C1CCCN1CCCN1CCCCC1Cn1cncn1 (stereo unspecified)
The INHIBITION of the first is lower: 24.6% for the first, 50.4% for the second.

Compared with `Cc1cnn(CC2CCCCN2Cc2nc(C)c3ccccc3n2)c1` (stereo unspecified), `Cc1cnn(CC2CCCN2Cc2nc(C)c3ccccc3n2)c1` (stereo unspecified) is higher in INHIBITION: 36.1% for the first, 53% for the second.

Compared with `c1ccc(-n2cc(CN3CCCCC3Cn3cncn3)nn2)cc1` (stereo unspecified), `c1ccc(-n2cc(CN3CCCC3Cn3cncn3)nn2)cc1` (stereo unspecified) is higher in INHIBITION: 0.914% for the first, 50.3% for the second.

Going from `Nc1nc(CN2CCCC2Cn2cncn2)nc2ccccc12` (stereo unspecified) to `Cc1cnn(CC2CCCCN2Cc2nc(N)c3ccccc3n2)c1` (stereo unspecified), the INHIBITION rises from -26.22% to 58.2%.

Going from `c1ccc(-n2ccc(CN3CCCC3Cn3cncn3)n2)cc1` (stereo unspecified) to `Cc1nc(CN2CCCC2Cn2cccn2)nc2ccccc12` (stereo unspecified), the INHIBITION rises from 9.64% to 27.6%.

Compared with `O=C1CCCN1CCN1CCCCC1Cn1cncn1` (stereo unspecified), `CCN(CC)S(=O)(=O)N1CCCN(CC2CCCO2)CC1` (stereo unspecified) is higher in INHIBITION: -19.2% for the first, 41.7% for the second.

First: Cc1ccc(C2CSCCN2C(=O)c2cccnc2)cc1 (stereo unspecified)
Second: CCCNCc1cn(Cc2ccccc2)nc1-c1cccnc1
The INHIBITION of the first is lower: -39.8% for the first, 16.5% for the second.

Going from `c1ccc(CO[C@H]2CN(c3ncccn3)C[C@@]23CCCO3)cc1` to `CC(O)(CNC(=O)NCCc1ccc2c(c1)CCO2)c1ccccc1` (stereo unspecified), the INHIBITION rises from -42.1% to -5.57%.

Going from `Nc1nnc(CCCNC(=O)c2ccc(C3CCCNC3)cc2)s1` (stereo unspecified) to `CS(=O)(=O)c1ccc(Cl)c(C(=O)NCCC2=CCCCC2)c1`, the INHIBITION falls from 20.6% to -19.2%.

Compared with `CC(C)NC(=O)c1ccn(COc2c(Cl)cccc2Cl)n1`, `N#CCCn1cnc2c(Br)cccc2c1=O` is lower in INHIBITION: 35% for the first, 33.6% for the second.

`Cc1nc(CN2CCOCC2c2[nH]ncc2C)cs1` (stereo unspecified) was tested, and the INHIBITION was 8.335%.

From ChEMBL document CHEMBL4513216, “Probing the Open Global Health Chemical Diversity Library for Multistage-Active Starting Points for Next-Generation Antimalarials” (ACS Infect Dis, 2020)
